# Data published in PubChem BioAssay AID602360 (National Center for Advancing Translational Sciences (NCATS), 2012).
# Records with an inconclusive call do not appear. Active and inactive are the calls of the source. The call rests on the fitted dose curve; in most records, active means well fitted curve in the direction sought with a large enough effect; inconclusive means small, poorly fitted or top-dose-only effect, or another doubt; inactive means no such curve, though single readings can be large or run the other way.
# Target: Holo-[acyl-carrier-protein] synthase (Bacillus subtilis (strain 168)) (UniProt P96618)
# Experiment: qHTS Assay for Inhibitors of Bacillus subtilis AcpS phosphopantetheinyl transferase (PPTase): SAR
# Settings: purified B. subtilis AcpS enzyme; Potency: PPTase activity; series mostly up to 57.1 µM; activity change, negative = inhibition: at the top concentration
# Source text: The covalent attachment of a phosphopantetheinyl (4'-PP) arm to a variety of synthases and other proteins is a key posttranslational protein modification. The 4'-PP is installed on the proteins post-translationally from coenzyme A (CoA) on a conserved serine residue by action of phosphopantetheinyl transferase (PPTase) enzymes. Phosphopantetheinylation is essential for synthase activity, and removal of the PPTase gene precludes natural product synthesis in microorganisms, or in the case of fatty acid biosynthesis, renders the organism unviable. PPTase enzymes belong to a distinct structural superfamily. Within bacteria, these enzymes are grouped into two classes based upon primary structure, the AcpS-Type and Sfp-Type PPTases.
# Sfp-type PPTases, corresponding to an activator of surfactin production in Bacillus subtilis, are responsible for modifying type I polyketide and nonribosomal peptide synthases of prokaryotes. Sfp-type PPTases are responsible for the activation of a variety of pathogen-associated virulence factors. Among these compounds are toxins such as mycolactone from Mycobacterium ulcerans, siderophores such as vibriobactin from Vibrio cholerae or mycobactin from Mycobacterium tuberculosis, as well as the mycolic acids which form the waxy cell wall of Mycobacteria. The biosyntheses of these natural products are considered attractive targets for drug design.
# In search of small molecule Sfp-PPTase inhibitors, a fluorescence quenching assay was developed for detection of Bacillus subtilis Sfp-PPTase enzymatic activity in a miniaturized high-throughput format. The consensus ybbr acceptor peptide […] was N-terminally labeled with Black Hole Quencher-2 (BHQ-2) and used in combination with rhodamine-labeled coenzyme A as a co-substrate.
# This project seeks to identify Sfp-PPTase inhibitors. This assay sought to determine the activity of these compounds with holo-acyl carrier protein synthase (AcpS) from E. coli, the canonical representative of the AcpS-PPTase subgrouping (vide supra). The evaluation utilized the qHTS assay format, with the only change being direct substitution of the enzyme.
# NIH Chemical Genomics Center [NCGC]
# NIH Molecular Libraries Probe Centers Network [MLPCN]
# Assay Submitter (PI): Michale Burkart, University of California, San Diego
# The assay was performed in a buffer consisting of 50mM HEPES-Na pH 7.6, 10mM MgCl2, 0.01% Nonidet P-40, and 0.01% BSA. Reagents (3 uL) were dispensed into a 1536-well black solid bottom plate (100 nM AcpS PPTase incolumns 1, 2, 5 through 48; buffer sans enzyme in columns 3 &4). DMSO solution of test articles (23 nL) were transferred via Kalypsys pintool equipped with 1,536-pin array. Following a room temperature incubation (15 min), enzyme reactions were initiated by the addition of substrate (1 uL , final concentration in the plte for rhodamine-CoA and BHQ-2-YbbR 5 uM and 12.5 uM, respectively). The plate was then centrifuged (15 s, 1000 rpm), and the fluorescence intensity recorded on a ViewLux High-throughput CCD imager (Perkin-Elmer, 525 nm excitation and 598 nm emission). The plate was then incubated at room temperature (30 min), after which a second read on the ViewLux was recorded. The fluorescence intensity difference over the 30-minute period was used to calculate the respective reaction rate for each well.
Structure (SMILES),"activity change, negative = inhibition",Potency
Cc1nc(CN(C)c2ncnc3ccc(-c4ccc5[nH]ncc5c4)cc23)cs1,55.2% (inactive),
CSC(Cc1ccc(Cl)cc1)C(=O)Nc1ccc(Cl)cc1C(=O)O (configuration not stated),1.84% (inactive),
Cc1ccnc(NC(=S)N2CCCc3ccc(C(F)(F)F)cc32)c1,1.85% (inactive),
Cc1ccnc(NC(=S)N2CCN(c3cc(C(F)(F)F)cc(C(F)(F)F)c3)CC2)c1,,4.57 µM (active)
Cc1ccnc(N=C(N)N2CCN(c3cccc(C(F)(F)F)c3)CC2)c1,15.1% (inactive),
Cc1ccnc(NC(=S)Nc2cccc(C(F)(F)F)c2)c1,-5.9% (inactive),
FC(F)(F)c1cc(N2CCN(C(=S)Nc3cc(Cl)ccn3)CC2)cc(C(F)(F)F)c1,10.1% (inactive),
CC(Cc1ccccc1)C(=O)Nc1ccc(Cl)cc1C(=O)O (configuration not stated),-11.5% (inactive),
Cc1cc(C)nc(NC(=S)N2CCN(c3ncccc3C#N)CC2)c1,-7.03% (inactive),
COc1cccc(NC(=S)N2CCN(c3cc(Cl)cc(Cl)c3)CC2)n1,8.03% (inactive),
Cc1ccnc(NC(=S)N[C@@H]2CCN(c3cccc(C(F)(F)F)c3)C2)c1,-1.64% (inactive),
Cc1cc(C)nc(NC(=S)N2CCN(c3ccc([N+](=O)[O-])cc3Cl)CC2)c1,,6.46 µM (active)
